The source of these data is the supplement of paper PMC13380429.

For assay [1], the system named is Vero E6 infected with SARS-CoV-2. The experiment in a line: morphology score (similarity to uninfected cells); higher = more like uninfected cells. The note with it: 24 h.
Assay [2] has the same test system. In words: SARS-CoV-2 infection rate relative to infected DMSO; higher = more infection, active = 60 or less. The note with it: 24 h.

`Oc1cc(CNC(=S)/C=C/c2cc(O)c(O)c(Br)c2)cc(O)c1O` (0.833333 µM) had a morphology score in assay [1] of 0.194. For the same compound, in assay [2], the SARS-CoV-2 infection rate is 104% (inactive).

Turning to `COc1cc2c(Oc3ccc4[nH]c(C)cc4c3F)ccnc2cc1OCC1(N)CC1` [anlotinib] (10 µM), in assay [1], the morphology score was -0.207. The SARS-CoV-2 infection rate in assay [2] was 100% (inactive).

As for `N#Cc1cnc2cnc(NCc3cccnc3)cc2c1Nc1ccc(F)c(Cl)c1` (10 µM), the morphology score in assay [1] worked out at 0.0314. In addition, in assay [2], the SARS-CoV-2 infection rate was 102% (inactive).

Consider `Cn1nnc(-c2ccc(-c3ccc(N4C[C@H](COP(=O)(O)O)OC4=O)cc3F)cn2)n1` [tedizolid-phosphate] (10 µM), for which, in assay [1], the morphology score was 0.194. Also, the SARS-CoV-2 infection rate in assay [2] is 88% (inactive).

As to `O=C(Cn1c(=O)sc2ccc(Cl)cc21)N1CCN(CCO)CC1` [tiaramide] (10 µM), the morphology score in assay [1] was 0.00737. The SARS-CoV-2 infection rate in assay [2] is 104% (inactive).

Consider `COc1ccc(-c2coc3cc(O)cc(O)c3c2=O)cc1` [4-methylgenistein] (10 µM), for which, in assay [1], the morphology score came out at 0.139. In addition, the SARS-CoV-2 infection rate in assay [2] was 103% (inactive).

In the case of `NC(=O)c1ncn([C@@H]2O[C@H](CO)[C@@H](O)[C@H]2O)n1` [ribavirin] (10 µM), the morphology score in assay [1] turned out to be 0.0157. The SARS-CoV-2 infection rate in assay [2] was 97.5% (inactive).

With `CC1(C)N=C(N)N=C(N)N1OCCCOc1cc(Cl)c(Cl)cc1Cl` (10 µM), the morphology score in assay [1] stood at 0.205. Further, the SARS-CoV-2 infection rate in assay [2] was 89.5% (inactive).

In assay [1], `Nc1ccn([C@@H]2O[C@H](CO)[C@@H](O)[C@@H]2O)c(=O)n1` [cytarabine] (0.833333 µM) came in with a morphology score of 0.0731. Besides, in assay [2], the SARS-CoV-2 infection rate is 97% (inactive).

Consider `COc1cc(OC)cc(C(=O)NNC(=O)Nc2cccc3ccccc23)c1` (10 µM), for which, in assay [1], the morphology score was determined as 0.0721. Also, in assay [2], the SARS-CoV-2 infection rate is 105% (inactive).

Consider `O=C(Nc1cccnc1)N1CCC(Cc2cccc(Oc3ccc(C(F)(F)F)cn3)c2)CC1` (0.833333 µM), for which the morphology score in assay [1] turned out to be 0.191. Besides, the SARS-CoV-2 infection rate in assay [2] was 95.5% (inactive).

Regarding `COc1ccc2cccc(CCNC(C)=O)c2c1` [agomelatine] (10 µM), in assay [1], the morphology score was determined as 0.11. Besides, the SARS-CoV-2 infection rate in assay [2] was 114% (inactive).

In assay [1], `COc1nc(C)nc(Cl)c1NC1=NCCN1` [moxonidine] (10 µM) had a morphology score of 0.0753. Also, the SARS-CoV-2 infection rate in assay [2] was 102% (inactive).

For `COc1ccc(Nc2ccn(-c3ccccc3)n2)cc1` (10 µM), the morphology score in assay [1] was determined as 0.166. For the same compound, the SARS-CoV-2 infection rate in assay [2] is 87.5% (inactive).

With `CN(C)Cc1c(C(=O)NCCOc2ccc(C(=O)NO)cc2)oc2ccccc12` (10 µM), the morphology score in assay [1] was -0.197. For the same compound, the SARS-CoV-2 infection rate in assay [2] was 96.5% (inactive).

Regarding `Nc1ccc(S(=O)(=O)Nc2cnc3ccccc3n2)cc1` [sulfaquinoxaline] (10 µM), the morphology score in assay [1] was determined as 0.114. Further, the SARS-CoV-2 infection rate in assay [2] was 104% (inactive).

In turn, `Clc1ccc(COC(Cn2ccnc2)c2ccc(Cl)cc2Cl)cc1` (stereo not given) [econazole] (10 µM) showed a morphology score in assay [1] of -0.225. Moreover, the SARS-CoV-2 infection rate in assay [2] was 101% (inactive).

In assay [1], `CCCN(C/C=C/I)C1CCc2cccc(O)c2C1` (stereo not given) [8-hydroxy-PIPAT] (10 µM) gave a morphology score of -0.0478. In addition, in assay [2], the SARS-CoV-2 infection rate is 106% (inactive).

Consider `FC(F)(F)c1ccc(CNc2ccc(Cc3c[nH]c4ncc(Cl)cc34)cn2)cn1` [pexidartinib] (10 µM), for which the morphology score in assay [1] turned out to be 0.473. In addition, the SARS-CoV-2 infection rate in assay [2] is 77.5% (inactive).

On to `CC(C)CCC[C@@H](C)[C@H]1CC[C@H]2[C@@H]3CCC4=CC(=NO)CC[C@]4(C)[C@H]3CC[C@]12C` [olesoxime] (10 µM), for which the morphology score in assay [1] is -0.0917. Moreover, in assay [2], the SARS-CoV-2 infection rate was 106% (inactive).

In assay [1], `CC1=C(C)C(=O)C(C(CCCCCC(=O)O)c2ccccc2)=C(C)C1=O` (stereo not given) [seratrodast] (10 µM) had a morphology score of 0.0459. In addition, in assay [2], the SARS-CoV-2 infection rate was 100% (inactive).

With `CN(CCOc1ccc(C[C@H](Nc2ccccc2C(=O)c2ccccc2)C(=O)O)cc1)c1ccccn1` (10 µM), the morphology score in assay [1] was 0.317. The SARS-CoV-2 infection rate in assay [2] is 70% (inactive).

In turn, `C=C1CC[C@H](O)C/C1=C/C=C1\CCC[C@]2(C)[C@@H]([C@H](C)/C=C/[C@H](C)C(C)C)CC[C@@H]12` [ergocalciferol] (10 µM) displayed a morphology score in assay [1] of 0.0614. Moreover, the SARS-CoV-2 infection rate in assay [2] was 93.5% (inactive).

The compound `CC(C)(N)Cc1ccccc1` [phentermine] (10 µM) showed a morphology score in assay [1] of -0.154. The SARS-CoV-2 infection rate in assay [2] is 118% (inactive).

Regarding `C1=Cc2cccc(OCC3CNCCO3)c2C1` (stereo not given) [indeloxazine] (10 µM), in assay [1], the morphology score was -0.319. For the same compound, in assay [2], the SARS-CoV-2 infection rate was 106% (inactive).

Compound `Cc1ccc([N+](=O)[O-])cc1S(=O)(=O)N(C)C` (10 µM) showed a morphology score in assay [1] of 0.0445. Moreover, in assay [2], the SARS-CoV-2 infection rate was 97% (inactive).

`CC[C@]12C=CCN3CC[C@@]4(c5cc([C@@]6(C(=O)OC)C[C@@H]7C[C@@H](C(C)(F)F)CN(Cc8c6[nH]c6ccccc86)C7)c(OC)cc5N(C)[C@H]4[C@@](O)(C(=O)OC)[C@@H]1OC(C)=O)[C@@H]32` [Vinflunine Ditartrate] (10 µM): the morphology score in assay [1] is -0.12. In addition, the SARS-CoV-2 infection rate in assay [2] was 105% (inactive).

For `COc1cc2c(cc1OC)[C@@H]1Cc3ccc(OC)c(OC)c3CN1CC2` [rotundine] (10 µM), the morphology score in assay [1] was 0.0444. In addition, the SARS-CoV-2 infection rate in assay [2] is 110% (inactive).

`Cc1onc(-c2c(Cl)cccc2Cl)c1C(=O)N[C@@H]1C(=O)N2[C@@H]1SC(C)(C)[C@@H]2C(=O)O` [dicloxacillin] (10 µM) had a morphology score in assay [1] of 0.0315. The SARS-CoV-2 infection rate in assay [2] is 115% (inactive).

Regarding `CCC(=O)NO` (10 µM), in assay [1], the morphology score was 0.00785. The SARS-CoV-2 infection rate in assay [2] was 112% (inactive).
